From the supplement of paper PMC9254222
Whole data set: some 1,100 compounds, median “Wnt reporter firefly/Renilla luciferase ratio relative to plate median” near 1.1, cut for the highest 2% near 1.6. Shown is part of a subset that was picked to be rich in the highest values.

System: HEK293T (UBE3A T485A transfected, BAR Wnt reporter)
Assay: Wnt reporter firefly/Renilla luciferase ratio relative to plate median (fold (linear ratio)); higher = more Wnt/beta-catenin reporter activation
Conditions: 24 h
Procedure, shortened: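 HEK293T cells were seeded at 4500 cells/well in white 384-well plates and grown in DMEM with 10% FBS at 37°C and 5% CO2. The cells were transfected using Fugene 6 with a BAR firefly luciferase Wnt reporter, TK-Renilla and an expression plasmid, and four hours later robots added the chemicals at 0.01–100 uM for 24 h before a Dual-Glo luciferase readout. Wnt activity was taken as the firefly/Renilla ratio and cell health as raw Renilla, each median-centred per plate. Values are averages of four biological replicates.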

Compound | Wnt reporter firefly/Renilla luciferase ratio (concentration: 0.1 uM) | Wnt reporter firefly/Renilla luciferase ratio (concentration: 1 uM) | Wnt reporter firefly/Renilla luciferase ratio (concentration: 10 uM) | Wnt reporter firefly/Renilla luciferase ratio (concentration: 100 uM) | Wnt reporter firefly/Renilla luciferase ratio (concentration: 0.01 uM) | Wnt reporter firefly/Renilla luciferase ratio (concentration: .1 uM)
CCCN(CCC)C(=O)SCC | 1.22 | 0.859 | 1.3 | 1.09 | 1.35 | 
Nc1ncn([C@@H]2O[C@H](CO)[C@@H](O)[C@H]2O)c(=O)n1 [5-azacytidine] | 1.52 | 1.36 | 0.213 | 2.42 | 1.01 | 
CCCOC(=O)c1ccc(O)cc1 [Propylparaben] | 1.46 | 1.02 | 0.949 | 0.169 |  | 
O=C(O)[C@H](O)[C@@H](O)C(=O)O [L-Tartaric acid] | 1.14 | 1.29 | 0.958 | 1.46 |  | 
Cc1cc(F)ccc1-c1cc(N2CC[C@@H](O)[C@H]2CO)ncc1N(C)C(=O)C(C)(C)c1cc(C(F)(F)F)cc(C(F)(F)F)c1 | 1.27 | 1.05 | 1.16 | 0.311 |  | 
CC(=O)Oc1ccccc1C(=O)O [Aspirin] | 1.2 | 1.04 | 1.15 | 0.812 |  | 
CCCCOC(=O)c1ccccc1 [Butyl benzoate] | 1.4 | 0.911 | 1.09 | 1.11 |  | 
Nc1ccc2c(c1)C(=O)c1ccccc1C2=O [2-Aminoanthraquinone] | 1.06 | 1.2 | 1.28 | 1.58 |  | 
CCCCOC(=O)CCCCCCCCC(=O)OCCCC [Dibutyl decanedioate] | 0.951 | 0.896 | 0.802 | 2.33 |  | 
CCCCCCCCCCCCCCOS(=O)(=O)[O-].[Na+] [Sodium myristyl sulfate] | 1.14 | 1.11 | 1.06 | 0.293 |  | 
N#C[C@@H]1CC(F)(F)CN1C(=O)CNC1CC2CCC(C1)N2c1ncccn1 (stereo partly specified) | 0.985 | 0.923 | 0.937 | 0.82 |  | 
COc1ccc(S(=O)(=O)N2C(=O)[C@@](c3ccccc3OC)(N3C[C@H](O)C[C@H]3C(=O)N(C)C)c3cc(Cl)ccc32)c(OC)c1 [Nelivaptan] | 1.09 | 0.857 | 0.612 | 0.355 |  | 
CC(=O)OCCOCCOCCOC(C)=O [Triethylene glycol diacetate] | 1.25 | 1.16 | 1.07 | 1.26 |  | 
CCCC(CCC)C(=O)O [Valproic acid] | 0.995 | 1.01 | 1.14 | 1.69 | 1.2 | 
NCCO [Ethanolamine] |  | 0.968 | 1.41 | 2.04 |  | 1.09
OC(Cn1cncn1)(Cn1cncn1)c1ccc(F)cc1F [Fluconazole] | 1.15 | 0.884 | 1.33 | 1.25 |  | 
CC[C@@H]1C[C@H](N(Cc2cc(C(F)(F)F)cc(C(F)(F)F)c2)C(C)=O)c2cc(C(F)(F)F)ccc2N1C(=O)OC(C)C | 0.973 | 1.26 | 1.2 | 1.01 |  | 
CC(=O)c1ccccc1 [Acetophenone] | 1.48 | 1.03 | 1.27 | 1.46 |  | 
CC(C)=CCC/C(C)=C\CO [(2Z)-3,7-Dimethylocta-2,6-dien-1-ol] | 1.17 | 0.941 | 1.5 | 1.03 |  | 
CCN(Cc1cccc(S(=O)(=O)[O-])c1)c1ccc(C(=C2C=CC(=[N+](CC)Cc3cccc(S(=O)(=O)[O-])c3)C=C2)c2ccccc2S(=O)(=O)[O-])cc1.[Na+].[Na+] | 0.943 | 1.04 | 0.706 | 0.433 |  | 
Nc1ccc(C(=O)O)cc1 [4-Aminobenzoic acid] | 1.22 | 1.07 | 0.948 | 1.2 |  | 

Compound | Wnt reporter firefly/Renilla luciferase ratio (concentration: 0.1 uM) | Wnt reporter firefly/Renilla luciferase ratio (concentration: 1 uM) | Wnt reporter firefly/Renilla luciferase ratio (concentration: 10 uM) | Wnt reporter firefly/Renilla luciferase ratio (concentration: 100 uM) | Wnt reporter firefly/Renilla luciferase ratio (concentration: 0.01 uM) | Wnt reporter firefly/Renilla luciferase ratio (concentration: .1 uM)
CCO[Si](CCCNC(N)=O)(OCC)OCC [1-[3-(Triethoxysilyl)propyl]urea] | 1.11 | 0.853 | 1.36 | 1.66 |  | 
S=C([S-])NCCNC(=S)[S-].S=C([S-])NCCNC(=S)[S-].[Mn+2].[Zn+2] [Mancozeb] | 0.999 | 0.95 | 0.951 |  | 0.932 | 
O=c1nc(-c2ccc(C(F)(F)F)cc2)[nH]c2c1CSCC2 | 0.688 | 0.648 | 0.664 | 0.578 | 0.923 | 
O=N[O-].[Na+] [Sodium nitrite] | 1.13 | 0.943 | 1.4 | 1.29 |  | 
CCCCC(CC)C(=O)O (stereo unspecified) [2-Ethylhexanoic acid] | 0.925 | 1 | 1.4 | 1.2 |  | 
Cc1ccc(N(C)C)cc1 [N,N,4-Trimethylaniline] | 1.08 | 1.2 | 1.06 | 0.933 |  | 
CCCCCCCCCCCCOS(=O)(=O)[O-].[Na+] [Sodium dodecyl sulfate] | 1.32 | 0.99 | 1.05 | 0.875 |  | 
O=C(OCCOCCOC(=O)c1ccccc1)c1ccccc1 [Diethylene glycol dibenzoate] | 1.08 | 1.16 | 1.34 | 1.44 |  | 
CC1(C)C(=O)NC(=O)N1CO [1-(Hydroxymethyl)-5,5-dimethylhydantoin] | 1.14 | 0.992 | 1.12 | 1.59 |  | 
COc1c(N2CC3CCCNC3C2)c(F)cc2c(=O)c(C(=O)O)cn(C3CC3)c12 (stereo unspecified) [Moxifloxacin] | 1.02 | 1.07 | 0.95 | 0.752 | 0.907 | 
Nc1nc(=O)c2nc(CNc3ccc(C(=O)N[C@@H](CCC(=O)O)C(=O)O)cc3)cnc2[nH]1 [Folic acid] | 1.38 | 1.01 | 0.97 | 1.26 |  | 
CCCCCCCCOC(=O)c1cc(O)c(O)c(O)c1 [Octyl gallate] | 1.25 | 1.3 | 0.702 | 0.614 |  | 
CCC(C)c1ccccc1O (stereo unspecified) [2-(Butan-2-yl)phenol] | 1.19 | 0.977 | 0.947 | 1.14 |  | 
CCNc1ccccc1 [N-Ethylaniline] | 0.799 | 1.03 | 0.96 | 1.2 |  | 
CC(C)(C)c1ccc(O)c(C(C)(C)C)c1 [2,4-Di-tert-butylphenol] | 0.984 | 1.32 | 1.13 | 1.1 |  | 
Cc1ccc(C(C)C)c(O)c1 [Thymol] | 0.988 | 1.09 | 1.29 | 1.08 |  | 
CCCCCCCCCCCC[N+](C)(C)C.[Cl-] [Dodecyltrimethylammonium chloride] | 1.41 | 1.1 | 0.377 |  |  | 
CCOCCOCCOCCO [2-[2-(2-Ethoxyethoxy)ethoxy]ethanol] | 0.979 | 0.929 | 1.01 | 1.62 |  | 
COC(=O)c1ccccc1C(=O)O [Monomethyl phthalate] | 1.05 | 1.09 | 1.11 | 1.4 | 1.05 | 
O=C(c1ccc(O)cc1O)c1ccc(O)cc1O [2,2',4,4'-Tetrahydroxybenzophenone] | 1.29 | 1.33 | 1.49 | 0.463 |  | 
COc1ccc(CC(N)C(=O)NC2C(CO)OC(n3cnc4c(N(C)C)ncnc43)C2O)cc1 (stereo unspecified) [Puromycin] | 0.78 | 0.249 |  |  | 0.865 | 

Compound | Wnt reporter firefly/Renilla luciferase ratio (concentration: 0.1 uM) | Wnt reporter firefly/Renilla luciferase ratio (concentration: 1 uM) | Wnt reporter firefly/Renilla luciferase ratio (concentration: 10 uM) | Wnt reporter firefly/Renilla luciferase ratio (concentration: 100 uM) | Wnt reporter firefly/Renilla luciferase ratio (concentration: 0.01 uM) | Wnt reporter firefly/Renilla luciferase ratio (concentration: .1 uM)
CCOC(=O)C(C)Oc1ccc(Oc2nc3ccc(Cl)cc3o2)cc1 (stereo unspecified) [Fenoxaprop-ethyl] | 1.37 | 0.888 | 0.884 | 0.813 | 1.14 | 
CCCCCCC(=O)O [Heptanoic acid] | 1.02 | 1.15 | 1.07 | 0.917 |  | 
CC1COc2c(N3CCN(C)CC3)c(F)cc3c(=O)c(C(=O)O)cn1c23 (stereo unspecified) [Levofloxacin] | 1.2 | 1.05 | 1.11 | 1.45 | 1.21 | 
CCOC(=O)C(C)Oc1ccc(Oc2cnc3cc(Cl)ccc3n2)cc1 (stereo unspecified) [Quizalofop-ethyl] | 1.1 | 1.03 | 1.09 | 0.981 | 0.779 | 
CC[C@]1(O)C[C@H]2C[N@](CCc3c([nH]c4ccccc34)[C@@](C(=O)OC)(c3cc4c(cc3OC)N(C=O)[C@H]3[C@@](O)(C(=O)OC)[C@H](OC(C)=O)[C@]5(CC)C=CCN6CC[C@]43[C@@H]65)C2)C1 [Vincristine] |  |  | 0.418 |  | 0.387 | 
OCCO [Ethylene glycol] | 1.37 | 1.07 | 1.12 | 1.27 |  | 
CC(C)CC(C=O)NC(=O)C(CC(C)C)NC(=O)C(CC(C)C)NC(=O)OCc1ccccc1 (stereo unspecified) | 0.85 | 2.61 |  |  | 0.993 | 
C=C(C)C(=O)OCCC(F)(F)C(F)(F)C(F)(F)C(F)(F)C(F)(F)C(F)(F)F [Tridecafluorohexylethyl methacrylate] | 1.03 | 1.12 | 1.06 | 1.16 |  | 
N#CSCSc1nc2ccccc2s1 [2-(Thiocyanomethylthio)benzothiazole] | 0.88 | 1.09 | 1.06 |  | 0.895 | 
c1ccc2cc3ccccc3cc2c1 [Anthracene] | 0.982 | 0.92 | 0.951 | 2.12 |  | 
CCCCOC(=O)CCCCC(=O)OCCCC [Dibutyl hexanedioate] | 0.981 | 0.969 | 1 | 1.08 |  | 
Cc1cccc(C)c1O [2,6-Dimethylphenol] | 1.32 | 0.992 | 1.45 | 1.16 |  | 
c1ccc2cc3c(ccc4ccccc43)cc2c1 [Benz(a)anthracene] | 1 | 0.949 | 1.29 | 0.737 |  | 
CCCCCCCCOc1ccc(C(=O)c2ccccc2)c(O)c1 [Octabenzone] | 1.12 | 1.08 | 0.916 | 1.2 |  | 
CC(C)CCCCCCOC(=O)c1ccc(C(=O)OCCCCCCC(C)C)c(C(=O)OCCCCCCC(C)C)c1 [Triisononyl trimellitate] | 1.08 | 0.919 | 1.18 | 1.34 |  | 
O=C(NS(=O)(=O)/C=C/c1cccs1)c1ccc(F)cc1Br | 1.13 | 1.12 | 0.456 | 0.251 |  | 
CC(C)c1cccc(C(C)C)c1N1C(=O)c2ccc(O)cc2C1=O | 1.19 | 1.17 | 0.259 |  |  | 
CCCCOC(=O)C(C)Oc1ccc(Oc2ccc(C(F)(F)F)cn2)cc1 (stereo unspecified) [Fluazifop-butyl] | 1.71 | 1.15 | 1.54 | 1.13 | 1.15 | 
CC(C)c1cccc(C(C)C)c1NC(=O)[N-]S(=O)(=O)c1cc(C(C)(C)O)co1.[Na+] | 1.05 | 1.08 | 1.2 | 1.05 |  | 
CCOCCOCCO [2-(2-Ethoxyethoxy)ethanol] | 0.833 | 1.24 | 0.948 | 1.26 |  | 
CC(C)(C)c1ccccc1 [tert-Butylbenzene] | 1.01 | 0.913 | 0.895 | 1.16 |  | 
